Source: PubChem BioAssay AID1259240 (Keith Lab, Institute of Cancer Science, University of …, 2017)
Activity calls are given as the source filed them. Cut-off read from the data, not from the text of the source: active = fold change mostly below about -2 (no sharp cut-off); inactive = mostly above about -1.8.

Experiment: TERT promoter activity modulators, primary screen, cell-based, luciferase reporter, human (AID 1259240)
Conditions: A2780 TERT promoter luciferase reporter, 16 h; at 20 µM, fold versus average of vehicle-only wells

Fold change, inactive:
C=CCN1CN=C(NS(=O)(=O)c2ccc(C)cc2)NC1 -1.75
CCN1CCCC1CNC(=O)CN1C(=O)COc2ccc(S(=O)(=O)N3CCC(C)CC3)cc21 (centres undefined) 1.28
COc1ccc(C2c3c(oc4ccc(F)cc4c3=O)C(=O)N2Cc2ccc3c(c2)OCO3)cc1 (centres undefined) -1.27
c1ccc2c(c1)CCN2c1nnc(Cc2ccncc2)c2ccccc12 -1.29
COc1cc(OC)c(NC(=O)Nc2cc3sccc3n2C)cc1Cl 1.13
Cc1c(Cl)cccc1NS(=O)(=O)c1cccc2cccnc12 -1.05
COc1ccc(-c2cc(N3C(=O)Nc4ccccc4N3O)n[nH]2)cc1OC 1.2
O=C(O)CN1C(=O)/C(=C\c2ccc(-c3ccccc3)o2)SC1=S -1.88
c1ccc(-c2nnc3ccc(N4CCC5(CC4)OCCO5)nn23)cc1 1.02
COCCNc1cc(C)nc2c(-c3ccc(Cl)cc3)c(C)nn12 -1.07
COc1ccc(-c2nnc3c4ccccc4c(C)nn23)cc1S(=O)(=O)NC(C)C -1.07
O=C(CSc1nc(-c2ccco2)cc(C(F)(F)F)n1)N1CCc2ccccc21 -1.91
CSc1nsc(SC)c1C(=O)NCCNS(=O)(=O)c1ccc(C)cc1 -1.37
CCOc1ccc(OCC)c(NC(=O)C2CCCN(S(=O)(=O)c3cnc[nH]3)C2)c1 (centres undefined) 1.05
COc1cccc(N=c2oc3c(OC)cccc3cc2S(=O)(=O)c2ccccc2)c1 -1.92
O=C(CSc1ncnc2ccccc12)N1CCCc2ccccc21 -1.11
CCN1CCN(S(=O)(=O)c2ccc3[nH]c(=O)oc3c2)CC1 1.02
O=C(CSc1ncnc2ccccc12)Nc1cccc(F)c1 1.32
COc1ccc(-c2nc3s/c(=C\c4ccccc4)c(=O)n3n2)cc1OC 1.68
CC1(C)CC(=O)c2sc(NC(=O)C(C)(C)C)nc2C1 1.32
COC(=O)CSc1nnc2sc3ccccc3n12 -1.32
O=C1CC(c2cc3c(cc2Cl)OCO3)c2cc3c(cc2N1)OCCO3 (centres undefined) 1.12
CCOC(=O)Cn1c(=O)oc2cc(S(=O)(=O)NCc3cccs3)ccc21 -1.2
Cc1ccc(NC(=O)CC2Sc3ccc(C(F)(F)F)cc3NC2=O)cc1C (centres undefined) -1.24
Cn1c(=O)c2cc(S(=O)(=O)NCCC(=O)NC3CCCCCC3)ccc2n(C)c1=O 1.3
CN(CC(=O)Nc1ccc(Br)cc1)S(=O)(=O)c1ccc2c(c1)CCC(=O)N2 -1.38
Cc1cc(C)nc(SCC(=O)Nc2ccc(S(=O)(=O)Nc3onc(C)c3C)cc2)n1 1.02
O=C(O)CCN1C(=O)c2ccccc2S1(=O)=O -1.2
Cc1nc2c(-c3ccc(F)cc3)c(C)nn2c(C)c1CCC(=O)NC(C)C -1.28
CCOC(=O)c1nn(-c2ccc(OC)cc2)c(=O)c2c(NC(C)=O)scc12 1.14
CN(C)C(=O)Nc1ccc2snnc2c1 1.12
Cc1ccc2nc(Cl)c3nncn3c2c1 1.44
CCc1nnc(NC(=O)CSc2ncnc3ccccc23)s1 1.11
Cc1[nH]nc2c1C(c1ccc(O)cc1)NC2=O (centres undefined) -1.14
Cc1ccc(Cl)cc1N1C(=O)Nc2ccccc2N1O -1.07

Fold change, active:
CC(C)C(NC(=O)CN1C(=O)c2ccccc2S1(=O)=O)C(C)C -2.34
COc1ccc2c(c1)OC13CCCCC1C2C(C(=O)c1ccccc1)C(=O)N3 (centres undefined) -2.84
COc1ccccc1CNc1nc2ccccc2n2nnnc12 -3.71

outcome, inactive:
COC(=O)c1nc2n(n1)C(c1ccc(C)cc1)C1=C(CCCC1=O)N2 (centres undefined)
